Where “and” joins values, the source holds several entries; their conditions need not be identical. Identical values can stand only once. Unmarked numbers belong to inactive results. Calls of active or inactive are those of the source.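 The calls were made as follows: active = inhibition at or above 50% relative to wild type and mutant plate controls; inactive = inhibition below 50%.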
Assay: loss of swimming-algae plug formation – whole organism, Chlamydomonas reinhardtii, WT vs cilia-less mutant, absorbance, 96-well, primary screen (AID 463189);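 also: 0% = wild type cc124 cells in DMSO and 100% = ciliumless bld1 mutant cells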
Conditions: Chlamydomonas reinhardtii gravitaxis, OD600 absorbance, 2 days; at 10 µM; active compounds read high

Q: With CC(N)Cc1c[nH]c2ccc(OCc3cccs3)cc12 (stereo not drawn) as the molecule, how does the inhibition read?
A: 5.48%

Q: Which inhibition does the source give for CN1C2CCC1CC(OC(=O)c1cc(Cl)cc(Cl)c1)C2 (stereo not drawn) here?
A: 116% (active)

Q: For Clc1cnc(Oc2ccc(Oc3ncc(Cl)cc3Cl)cc2)c(Cl)c1, which inhibition is on record?
A: 2.67%

Q: For CCCN(CCC)CCc1ccc(O)c(O)c1, which inhibition is on record?
A: 0.931%

Q: For CN1C(=O)CCS(=O)(=O)C1c1ccc(Cl)cc1 (stereo not drawn), which inhibition is on record?
A: 9.97%

Q: For CCCCCCCCC(=O)NCc1ccc(O)c(OC)c1, which inhibition is on record?
A: 12.3%

Q: For CC(=O)c1c(O)c(C)c(O)c(Cc2c(O)c3c(c(C(=O)/C=C/c4ccccc4)c2O)OC(C)(C)C=C3)c1O, which inhibition is on record?
A: -7.31%

Q: Which inhibition does the source give for Oc1ccc2c3c1O[C@H]1c4[nH]c5ccccc5c4C[C@@]4(O)C(C2)N(CC2CC2)CCC314 (stereo partly drawn) here?
A: 3.32%

Q: With CCCN(CCC)C1Cc2cc(OC)c(OC)cc2C1 as the molecule, how does the inhibition read?
A: -11.6%

Q: For C[C@@H]1O[C@@H](O[C@H]2C[C@@H](O)[C@]3(CO)[C@H]4[C@H](O)C[C@]5(C)[C@@H](C6=CC(=O)OC6)CC[C@]5(O)[C@@H]4CC[C@]3(O)C2)[C@H](O)[C@H](O)[C@H]1O, which inhibition is on record?
A: 6.79%

Q: For NC(Cn1oc(=O)[nH]c1=O)C(=O)O (stereo not drawn), which inhibition is on record?
A: -0.927%

Q: Which inhibition does the source give for CC1OC1P(=O)(O)O (stereo not drawn) here?
A: 0.291%

Q: With CN(N=O)c1ccc(O)c(O)c1 as the molecule, how does the inhibition read?
A: 1.04%

Q: With C=C(C)[C@H]1Cc2c(ccc3c2O[C@@H]2COc4cc(OC)c(OC)cc4[C@@H]2C3=O)O1 as the molecule, how does the inhibition read?
A: 4.66%

Q: Which inhibition does the source give for CN1CCc2cc(O)cc3c2[C@H]1Cc1ccc(O)c(O)c1-3 here?
A: -0.305%

Q: For COC(=O)[C@@H](N)CCCN=C(N)N[N+](=O)[O-], which inhibition is on record?
A: -4.62%

Q: For O=[N+]([O-])c1ccc(O[C@@H]2O[C@H](CO)[C@@H](O)[C@H](O)[C@H]2F)c([N+](=O)[O-])c1, which inhibition is on record?
A: 3.53%

Q: With O=C(O)c1nn(Cc2ccc(Cl)cc2Cl)c2ccccc12 as the molecule, how does the inhibition read?
A: -0.768%

Q: With CC12NC(Cc3ccccc31)c1ccccc12 (stereo not drawn) as the molecule, how does the inhibition read?
A: 2.33%

Q: With C=CCN1CCC23c4c5ccc(O)c4O[C@H]2C(=O)CC[C@@]3(O)C1C5 (stereo partly drawn) as the molecule, how does the inhibition read?
A: 4.89%

Q: For Clc1ccc(N2CC3CCC(C2)N3)nn1, which inhibition is on record?
A: 1.03%

Q: For CN(N=O)c1cc(O)ccc1O, which inhibition is on record?
A: 2.32%

Q: Which inhibition does the source give for CCN(CC)C(=O)N[C@H]1C=C2c3cccc4[nH]cc(c34)C[C@H]2N(C)C1 here?
A: 8.76%

Q: For CC(C)(C)c1o[nH]c(=O)c1CC(N)C(=O)O (stereo not drawn), which inhibition is on record?
A: 0.571%

Q: For Cc1[nH]c2ccc(O)cc2c1CCN, which inhibition is on record?
A: 5.71%

Q: For c1ccc(CCCN2CCN(CCOC(c3ccccc3)c3ccccc3)CC2)cc1, which inhibition is on record?
A: 20%

Q: With C[N+]1(C)C2CCC1CC(OC(=O)C(CO)c1ccccc1)C2 (stereo not drawn) as the molecule, how does the inhibition read?
A: -0.808% and 1.27%

Q: Which inhibition does the source give for NN=C(N)N here?
A: 15.6% and 6.1%

Q: For NC(C(=O)O)c1cc(=O)[nH]o1 (stereo not drawn), which inhibition is on record?
A: 6.42%

Q: With CCN(CC)C(=O)N[C@@H]1C=C2c3cccc4[nH]cc(c34)C[C@H]2N(C)C1 as the molecule, how does the inhibition read?
A: 9.57%

Q: With COc1ccccc1N1CCNCC1 as the molecule, how does the inhibition read?
A: 6.65%

Q: For C[C@@H]1O[C@H](C[N+](C)(C)C)CS1, which inhibition is on record?
A: 4.65%

Q: For COc1ccc2c(c1)C13CCCCC1C(C2)N(C)CC3 (stereo not drawn), which inhibition is on record?
A: 6.06%

Q: Which inhibition does the source give for C[C@@H](N)Cc1cnc[nH]1 here?
A: -0.522%

Q: For COc1cc(C(O)CN)ccc1O (stereo not drawn), which inhibition is on record?
A: 2.77%

Q: With NC(=O)c1ccc(OCC(O)CN2CC=C(c3ccc(F)cc3)CC2)cc1 (stereo not drawn) as the molecule, how does the inhibition read?
A: -9.43%

Q: With NC(CP(=O)(O)O)C(=O)O (stereo not drawn) as the molecule, how does the inhibition read?
A: 5.89%

Q: For CC(C)(C)c1cc(C=C(C#N)C#N)cc(C(C)(C)C)c1O, which inhibition is on record?
A: 1.13%
